ELG1 genotox: qHTS screen for small molecules that induce genotoxicity in human embryonic kidney (HEK293T) cells expressing luciferase-tagged ELG1; HEK293T ELG1-luciferase reporter, luminescence, 16 h; Potency, µM (highest dose often 46 µM), for the others: top-dose activity change, positive = activation, most hits filed as activators; hit rate 1.3% among 330,000; AID 504466, 2011; note: % of control where 0% means no effect; nearly all actives have a fitted effect of over 60% in size
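Genotoxic stress is detected as increased luminescence from luciferase-tagged ELG1 in HEK293T cells, measured with ONE-Glo after a 16 hr treatment at 37 °C.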
SMN2 splice enh: qHTS Assay for Enhancers of SMN2 Splice Variant Expression. hit rate 2.8% among 210,000. Potency, µM (doses to about 46.1 µM), for the others: top-dose activity change, positive = activation, hits mostly activators. HEK293 SMN2-luciferase splicing reporter, luminescence, 30-36 h. AID 1458, 2008; note: % of control where 0% means no effect; nearly all actives have a fitted effect of over 55% in size
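HEK293 cells carry an SMN2 […]–luciferase reporter in which exon 7 inclusion puts luciferase in frame. Cells were plated 10-12 h before compound addition, then incubated 30-36 h at 37C. ONE-Glo luminescence was read; sodium butyrate at 4.5 mM final served as control.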
Rab9 promoter act: qHTS Assay for Rab9 Promoter Activators; Huh7 Rab9 promoter-luciferase reporter, luminescence, 24 h; Potency, µM (top dose mostly 9.22 µM), without a hit: at the highest dose activation, negative = inhibition, actives largely listed as activators; hit rate 2.8% among 320,000; AID 485297, 2010; note: % of control where 0% means no effect; nearly all actives have a fitted effect of over 60% in size
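Luminescence from Amplite-detected luciferase (10 minutes, ambient) reports Rab9 promoter activation. Before that, stable Rab9-luciferase Huh7 cells (1500/well, reduced-serum OP-MEM I plus 10% FBS) were exposed to compound for 24 hours at 37C.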
FLuc counter: qHTS profiling assay for firefly luciferase inhibitor/activator using purifed enzyme and Km concentrations of substrates (counterscreen for miR-21 project); Potency, µM (doses to about 57.5 µM), inactives show at the highest dose activity change, negative = inhibition, actives largely listed as inhibitors; AID 588342, 2011; hit rate 6.9% among 360,000; purified FLuc, Km substrates, luminescence inhibition;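 note: plate controls were vehicle for no effect and reference inhibitor for full effect; nearly all actives have a fitted effect of over 55% in size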
Target sequence (P08659 whole entry, looked up): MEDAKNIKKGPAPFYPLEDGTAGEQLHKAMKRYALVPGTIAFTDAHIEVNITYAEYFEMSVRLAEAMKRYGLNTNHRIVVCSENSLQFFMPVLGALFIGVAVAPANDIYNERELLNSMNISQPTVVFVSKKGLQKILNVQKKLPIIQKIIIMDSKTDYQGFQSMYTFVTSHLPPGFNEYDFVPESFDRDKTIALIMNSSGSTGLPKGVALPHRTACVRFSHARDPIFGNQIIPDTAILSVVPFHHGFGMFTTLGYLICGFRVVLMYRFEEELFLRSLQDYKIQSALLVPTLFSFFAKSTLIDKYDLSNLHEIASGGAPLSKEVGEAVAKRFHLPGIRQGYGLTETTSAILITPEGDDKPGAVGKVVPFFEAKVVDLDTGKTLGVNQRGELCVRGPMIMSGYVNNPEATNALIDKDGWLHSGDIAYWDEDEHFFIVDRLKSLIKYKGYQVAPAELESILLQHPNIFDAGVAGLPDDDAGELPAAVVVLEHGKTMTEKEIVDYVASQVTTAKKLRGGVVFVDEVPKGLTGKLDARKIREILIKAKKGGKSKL
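Biochemical qHTS of compounds, final roughly 60 µM downward over six points, against 10 nM purified firefly luciferase using Km concentrations of substrates (10 uM D-luciferin, 10 uM ATP) in Tris acetate pH 7.5 buffer; luminescence output.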
KinaseGlo FLuc: Counterscreen for Luciferase (Kinase-Glo TM) Inhibition. Kinase-Glo luciferase, ATP luminescence, 8 min. Potency, µM (titrated, usually from 38.3 µM), inactives show top-dose activity change, negative = inhibition, most hits filed as inhibitors. hit rate 0.28% among 200,000; note: % is set by controls: 0 for no effect and ±100 for the full control effect; nearly all actives have a fitted effect of over 60% in size
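Compound is pinned into ATP-containing buffer (10 uM ATP, imidazole pH 7.2, 7 mM MgCl2). Kinase-Glo luciferase reagent is then added. Light output is recorded following an 8-min room-temperature incubation.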
NPC1 prom act: qHTS Assay for NPC1 Promoter Activators. hit rate 2.4% among 320,000. Potency, µM (series often up to 9.22 µM), for the others: at the top dose activation, hits mostly activators. Huh7 NPC1 promoter luciferase reporter, 24 h. AID 485313, 2010; note: % of control where 0% means no effect; nearly all actives have a fitted effect of over 60% in size
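Huh7 reporter cells (NPC1 promoter driving luciferase) are dosed with compound for 24 h at 37 °C, 5% CO2; luciferase detection reagent is then added and luminescence measured after 10 min at ambient temperature.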
Active calls of the source: *; u = inconclusive; x = no result shown; ! = a repeat was not active; [ ] = remark or other dose. The list is not random: actives were taken first. Their share in the collection is about 7.5%. Calls come from the whole dose curve; as a rule, active = well fitted curve in the direction sought with a large enough effect; inconclusive = small, poorly fitted or top-dose-only effect, or another doubt; inactive = no such curve, though single readings can be large; an effect the other way counts as inactive or inconclusive. Potency is the fitted concentration of half-maximal effect.

SMILES	ELG1 genotox	SMN2 splice enh	Rab9 promoter act	FLuc counter	KinaseGlo FLuc	NPC1 prom act
Fc1ccc(N/N=C/C=C/c2ccccc2)c(F)c1	u	u	u	26.9µM*	-0.4%	u
Cc1c(O)c2ccccc2oc1=O	1.5%	x	-0.1%	-5.3%	x	-1.9%
O=C(Nc1cccc(-c2nc3ncccc3o2)c1)c1sc2ccccc2c1Cl	-1.3%	-5.3%	u	1.35µM*	-6.8%	u
c1ccc(-c2nc3c4ccccc4ccn3c2CN2CCCCC2)cc1	-3.5%	x	12.5%	5.36µM*	x	-1.2%
CCOC(=O)N1CCC(Nc2cc(C)nc3c(-c4ccccc4OC)c(C)nn23)CC1	11.9%	-30.2%	-2.9%	-1.1%	0.0%	-5.7%
CCOc1ccc(C(=O)Nc2ccccc2OCc2cc(=O)n3ccccc3n2)cc1	x	x	x	-19.0%	x	x
CCCOC(=O)c1ccc(-c2ccc(C=O)o2)cc1	u	1.26µM*	u	13.5µM*	-2.4%	u
Cc1cc(C(=O)COC(=O)c2ccc(Br)o2)c(C)n1Cc1ccco1	u	-4.6%	3.16µM*	2.69µM*	0.2%	26.4%
CC(=O)c1sc(N/N=C2\CC3CC2C(C)C3(C)C)nc1C (stereo not given)	u	x	u	13.5µM*	2.8%	u
Cc1ccc2nc(NC(=O)c3ccccn3)sc2c1	0.164µM*	x	u	0.169µM*	x	u
CCc1c(C(=O)Nc2cc(C)ccc2OC)[nH]c(C)c1C(C)=O	u	-6.0%	-0.6%	2.0%	1.5%	8.8%
CCC(=O)Nc1ccccc1-c1nc2ccccc2n(CC(=O)c2ccc(Br)cc2)c1=O	x	x	x	-7.2%	x	x
OC[C@H]1O[C@@H](Oc2cc(O)cc(/C=C/c3ccc(O)cc3)c2)[C@H](O)[C@@H](O)[C@@H]1O	x	x	2.5%	19µM*	x	4.0%
O=C(NC(=O)c1ccccc1)Nc1ccccn1	u	x	1.26µM*	0.269µM*	x	-22.6%
Cc1ccc(-c2n[nH]c3c2C(c2cccc(O)c2)N(c2ccc(C(=O)O)cc2)C3=O)cc1 (stereo not given)	0.9%	3.8%	-2.4%	8.49µM*	x	-2.5%
COc1ccc(-c2cc(C(=O)N3CCN(c4ccccc4)CC3)c3ccccc3n2)cc1OC	-15.4%	24.7%	-2.4%	15.1µM*	-6.7%	-3.3%
CC(C)CCN1CCN(CCCn2cccn2)CC1CCO (stereo not given)	0.6%	x	1.3%	0.1%	x	-1.4%
Cc1ccc(C(=O)NC(=S)NCC2CCCO2)cc1Br (stereo not given)	16.3%	20µM*	29.1%	19µM*	-0.3%	23.4%
COc1cc(/C=C2\SC(=S)N(NS(=O)(=O)c3ccccc3)C2=O)ccc1O	1.4%	x	-1.8%	u	x	-4.8%
Cn1ccs/c1=N\C(=O)Nc1cccc(Cl)c1	5.17µM*	x	0.708µM*	7.57µM*	x	0.891µM*
CCOC(=O)c1c(C)nc(-c2ccccc2)nc1N	18.4µM*	x	u	-15.3%[2.3 µM]	4.5%	3.8%
Cc1ccnc2nc(C(=O)Nc3nnc(CC(C)C)s3)nn12	7.7%	x	-1.7%	4.0%	-1.1%	0.1%
c1ccc(-c2nc(-c3ccccn3)no2)cc1	u	0.501µM*	u	0.536µM*	3.16µM*	0.112µM*
Cc1cc(C(=O)COC(=O)C2=COCCO2)c(C)n1-c1ccccc1	0.259µM*	x	x	x	x	x
Cc1ccc(-c2nn(-c3ccccc3)cc2C(=O)Nc2ccc(C(=O)O)cc2)cc1	13.3%	17.8µM*	u	1.07µM*	-3.8%	27.3%
SMILES	ELG1 genotox	SMN2 splice enh	Rab9 promoter act	FLuc counter	KinaseGlo FLuc	NPC1 prom act
Cc1ccc(C(=O)COC(=O)c2cc(Cl)nc3ccccc23)cc1	1.7%	1.3%	0.7%	10.7µM*	-1.4%	-1.3%
O=[N+]([O-])c1ccccc1S(=O)(=O)n1nnc2ccccc21	7.6%	-0.5%	2.7%	3.2%	3.2%	6.1%
CCCNc1nc(-c2cc(-c3ccc(Cl)cc3)on2)cc(C(C)C)n1	0.3%	x	-14.1%	-0.8%	x	-3.3%
CC(O)COc1ccc(/C(=N/O)c2ccccc2)cc1 (stereo not given)	0.5%	8.1%	-2.4%	u	7.2%	0.5%
Cc1ccc(Nc2nnns2)cc1C	-6.3%	6.5%	1.6%	2.0%	0.4%	-3.4%
Cc1c(Cl)cccc1NC(=O)c1ccc2c(c1)nnn2C1CCCC1	x	x	x	-7.9%	x	x
Cc1nc2ccc(NC(=O)CCC3CCCC3)cc2s1	u	x	u	12µM*	x	u
COc1cccc(/C=N/NC(=O)CCCc2ccc(OC)c(C)c2)c1	-0.9%	-15.9%	-2.2%	19µM*	-0.4%	-1.4%
CC(C)N1CCc2c(sc(NC(=O)CCS(=O)(=O)c3ccccc3)c2C#N)C1	-11.3%	x	0.7%	0.5%	x	-9.2%
COc1cccc(C(=O)Nc2ccccc2NC(=O)c2cccc(OC)c2)c1	-7.2%	x	-1.8%	-6.7%	x	-4.0%
O=C(N/N=C/c1cccc(OC(=O)c2ccco2)c1)c1ccc(F)cc1	u	7.0%	-3.7%	3.79µM*	6.2%	0.4%
Cc1ccc2nc(-c3ccc(C)o3)c(Nc3ccc4c(c3)OCCO4)n2c1	x	8.91µM*	x	21.3µM*	x	x
COc1ccccc1/C=C1\CCC(C2CCCC2)C1=O (stereo not given)	14.5%	x	21.1%	19µM*	x	18.1%
CC(=O)OC1CC[C@@]2(C)C(CC[C@@]3(C)C2CC=C2C4CC(C)(C)CC[C@]4(C)CC[C@@]23C)C1(C)C (stereo not given in full)	x	8.9%	x	x	-3.5%	x
O=c1[nH]nc(Cc2ncc(C(F)(F)F)cc2Cl)c2ccccc12	-5.4%	x	-6.7%	-1.0%	x	-1.3%
COc1ccc(NC(=O)O/N=C/c2c(C)nn(C(C)(C)C)c2C)cc1	1.64µM*	x	0.316µM*	0.379µM*	x	0.355µM*
Cc1cc2nc(-c3ccc(SCC(=O)N4CCc5ccccc54)nc3)[nH]c2cc1C	u	2.51µM*	0.501µM*	0.135µM*	-26.5%	1.12µM*
O=C(COC(=O)CCS(=O)(=O)c1ccccc1)NC(=O)c1ccc(OC(F)F)cc1	0.2%	x	-1.8%	-1.3%	x	-0.3%
O=C(NC(=S)N1CCCC1)c1ccccc1Cl	-0.3%	x	-0.1%	2.0%	x	1.1%
CCN(CC(=O)Nc1ccc2c(c1)OCCO2)C(=O)COc1cc(C)ccc1Cl	0.0%	x	-3.9%	-16.8%	x	0.5%
